A selection: hits, their analogues and other compounds. The true share with any hit is near 3.1%.
PMP22 txn prim – modulates PMP22 transcription in S16 Schwann cells; S16 Pmp22-F2sN Schwann cells, FLuc/NLuc coincidence luminescence, 24 h; Potency, µM (series often up to 57.5 µM), for the others: at the top dose activity change, negative = inhibition, actives largely listed as inhibitors; 2% of 43,000 active; AID 1508649; active = clear falling dose curves in both reporters; inconclusive = both reporters move, but less clearly or upward; inactive = either reporter flat; the % is the NLuc reporter signal
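Reporter cells (S16 Pmp22-F2sN, 500–1,000 per well) exposed to compounds for 24 h, 37C, 5% CO2; lysis with FLuc read after 10 min, then Stop&Glo and NLuc read after 10 min.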
p53null 32C tox – p53 null cell cytotoxicity, permissive temperature. H1299-neo p53 null cells, ATP luminescence, 24 h, 32C. Potency, µM (highest dose often 46.1 µM), for the others: top-dose activity change, negative = cytotoxicity, hits mostly cytotoxic. 0.62% of 55,000 active;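 note: 0% = DMSO only and -100% = full killing by 100 µM tamoxifen; nearly all actives have a fitted effect of over 55% in size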
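Luminescent ATP readout gave cell viability of p53-null H1299-neo cells after a 24 h compound exposure at the permissive 32C. Titrations ran up to 46 uM, and AC50s were fitted with the standard Hill equation.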
pS6 MEF inh – reduces mTORC1 signaling in Tsc2 and p53 null MEF cells; Tsc2-/- p53-/- MEF, phospho-rpS6 immunofluorescence/PI, 24 h; Potency, µM (series often up to 38.3 µM), for the others: at the highest dose activity change, negative = inhibition, hits mostly inhibitors; 0.78% of 44,000 active;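 note: plate controls were DMSO for no effect and rapamycin for full effect; nearly all actives have a fitted effect of over 50% in size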
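Read-out: phospho-S6 Alexa-488 intensity over PI intensity per well, scored as % active cells using thresholds from rapamycin (7.5 nM) and DMSO controls. Tsc2-/-, p53-/- MEFs exposed to compound for 24 h; PI cell count recorded as viability.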
S16 viability – toxic to S16 Pmp22-F2sN Schwann cells. S16 Pmp22-F2sN Schwann cells (luciferase reporters placed in the Pmp22 gene) viability, CellTiter-Glo, 24 h. Potency, µM (highest dose often 57.5 µM), for inactives: top-dose activity change, negative = cytotoxicity, actives largely listed as cytotoxic. 0.48% of 43,000 active; note: nearly all actives have a fitted effect of over 65% in size
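Rat S16 Schwann reporter line, 24 h treatment with library compounds delivered at 23 nL per well. Cell viability by CellTiter-Glo luminescence.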
SKOV3 invasion – blocks SKOV3ip1 adhesion and invasion in omental model; SKOV3ip1-GFP adhesion/invasion on 3D omental model, fluorescence; Potency, µM (highest dose often 45.8 µM), for inactives: top-dose activity change, negative = inhibition, most hits filed as inhibitors; 0.1% of 46,000 active; AID 1963576;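 note: plate controls were DMSO wells for no effect and tomatine positive control wells for full effect; nearly all actives have a fitted effect of over 65% in size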
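Primary human omental fibroblast/mesothelial 3D culture pre-formed 48 h. SKOV3ip1-GFP cells added with compounds (0.36-46 umol/L), incubated 2 h RT/16 h 37 C, fixed; GFP cells quantified at 488/509 nm.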
p53null 39C kill – kills p53 null cells at the nonpermissive temperature; H1299 p53-null (neo) cells, 39C, ATPlite viability, 24 h; Potency, µM (top dose mostly 46.1 µM), for inactives: top-dose activity, negative = cell killing, actives largely listed as cytotoxic; 0.97% of 55,000 active; AID 904;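 note: 0% = DMSO only and -100% = full killing by 100 µM tamoxifen; nearly all actives have a fitted effect of over 50% in size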
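Temperature-shift cytotoxicity format: compound titrations on p53-null or A138V-expressing H1299 cells held 24 hr at 39C, cell ATP then measured, AC50 from Hill model.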
The depositor's hits bear a star; i = inactive; ? = inconclusive; · = no result shown. Unless noted, calls come from the whole dose curve; as a rule, active = well fitted curve in the direction sought with a large enough effect; inconclusive = small, poorly fitted or top-dose-only effect, or another doubt; inactive = no such curve, though single readings can be large; an effect the other way counts as inactive or inconclusive. Unless noted, % is set by controls: 0 for no effect and ±100 for the full control effect; potency is the fitted concentration of half-maximal effect.

SMILES	PMP22 txn prim	p53null 32C tox	pS6 MEF inh	S16 viability	SKOV3 invasion	p53null 39C kill
Cn1c(=O)oc2cc(S(=O)(=O)N3CCCC(C(=O)N4CCN(c5ccccc5F)CC4)C3)ccc21 (stereo not given)	?	-4.7%	-6.3%	-0.7%	9.2%	-2.2%
Nc1cc(-c2nc3ncccc3o2)ccc1Cl	·	-27.7%	·	·	·	7.9%
COc1ccc(-n2ncc3c(N4CCCCC4)ncnc32)cc1	·	2.51µM*	·	·	·	3.98µM*
Cc1cc(C)c(NC(=O)C2CCN(c3nc4ccccc4n4cccc34)CC2)c(C)c1	-18.3%	13.5%	14.7µM*	10.0%	-4.1%	?
Nc1ccc2oc(-c3ccc4nc[nH]c4c3)nc2c1	·	7.94µM*	·	·	·	12.6µM*
CCOC(=O)c1c(C)oc2nc(C)nc(NCCc3ccc(Cl)cc3)c12	-35.1%	0.1%	?	13.6%	9.8%	-2.6%
COC(=O)c1c(SCC(=O)Nc2ccccc2OC)[nH]c2ccccc2c1=O	?	?	6.5%	?	-6.6%	7.94µM*
COc1cccc(C(=O)Nc2nc3c(s2)CCCC3)c1	?	12.6µM*	-7.5%	-19.2%	i	5.01µM*
Cc1ccc(-n2ncc3c(N4CCCCC4)ncnc32)cc1	2.7%	1.58µM*	11.8%	5.4%	-11.7%	6.31µM*
CC(C)Oc1ccc(C(=O)N[C@H](CNC(=O)CN(C)C)Cc2ccc(-c3cn4cccc([C@H](C)O)c4n3)cc2)cc1Cl	·	·	·	·	-12.8%	·
COc1ccc(S(=O)(=O)Nc2cccc(-c3ccc(N4CCCC4)nn3)c2)cc1OC	·	11.1%	-0.3%	·	-0.7%	-9.9%
COc1cc(OC)cc(-c2ccc3ncc4ccc(=O)n(-c5ccc(N6CCNCC6)c(C(F)(F)F)c5)c4c3c2)c1	·	·	·	·	7.3%	·
Oc1ccc(C2CCN(c3ccnc4ccccc34)CC2)cc1O	·	·	·	·	19.0%	·
Cc1ccc(-n2ncc3c(N(C)Cc4ccccc4)ncnc32)cc1	-2.6%	12.6µM*	11.8%	4.3%	-4.3%	20.1%
COCCNC(=O)C1CCN(C(=O)c2cc3sccc3n2Cc2ccc(Cl)cc2)CC1	10µM*	11.1%	1.5%	?	i	9.1%
COc1ccc(S(=O)(=O)Nc2cccc(-c3ccc(N4CCC(C)CC4)nn3)c2)cc1OC	·	3.16µM*	-5.8%	·	-10.6%	7.94µM*
CCOc1ccc(/C=C/c2nc3ccccc3n2S(=O)(=O)c2cccc(Cl)c2)cc1	?	12.6µM*	-1.0%	?	-14.4%	6.31µM*
CCc1nn(CC(=O)NCc2ccccc2)c(=O)c2cccn12	8.7%	-6.8%	?	0.0%	4.3%	25.1µM*
CCCCCCCCc1ccc(CCC(N)(CO)CO)cc1	·	·	·	·	-22.4%	·
COC(=O)NCC(c1cccnc1)N1CCN(c2ccc(F)cc2)CC1 (stereo not given)	?	?	-7.3%	1.6%	2.6%	25.1µM*
Cc1ccc2nc(-c3ccc(NC(=O)CN4C(=O)c5ccccc5C4=O)cc3)sc2c1	·	22.4µM*	·	·	·	·
COc1ccc(CCNC(=O)c2cnc3sc(N4CCC(C)CC4)nn3c2=O)cc1OC	·	-5.3%	5.6%	·	13.5%	-23.9%
O=c1ccn([C@@H]2O[C@H](CO)[C@H](O)[C@@H]2F)c(=O)[nH]1	·	·	·	·	2.3%	·
COc1cc2cc(CNc3ccc(C)cc3)c(=O)n(CC(=O)Nc3ccc(F)cc3F)c2cc1OC	-48.8%	-1.1%	5.21µM*	-1.5%	-23.2%	-15.7%
Cc1ccc(CSc2nnc(-n3c(=O)c(C#N)cc4c(=O)n5cccc(C)c5nc43)s2)cc1	?	-0.1%	-2.9%	3.2%	-7.8%	-20.0%
COc1cccc(/C=C(\C#N)c2nc3ccc(C)cc3[nH]2)c1	?	?	?	?	-15.3%	?

Screens deposited in PubChem by National Center for Advancing Translational Sciences (NCATS).
